The panel holds about 79,000 compounds, 15% with a hit somewhere; the sample as a whole holds those more often. Unmarked numbers belong to inactive results. Activity calls are given as the source filed them. Rule as the data show it: active = growth inhibition above about 70%; inactive = the rest.
Columns and labels:
[1] = NCI Yeast Anticancer Drug Screen. Data for the rad50 strain (AID 155);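 also: 0% = growth of vehicle-only cultures of the same strain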; settings: S. cerevisiae rad50 strain growth inhibition, stronger effect = higher value
In short: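 Readout: growth inhibition relative to vehicle-treated cultures. Compound exposure was carried out in a genetically defined yeast strain deficient in DNA damage repair.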

[2] = NCI Yeast Anticancer Drug Screen. Data for the mec2-1 strain (AID 157); settings: S. cerevisiae mec2-1 strain, stronger effect = higher value
In short: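 mec2-1 yeast strain, carrying an alteration in DNA damage repair or cell cycle control, was exposed to compounds; growth inhibition was measured relative to vehicle-treated controls.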

[3] = NCI Yeast Anticancer Drug Screen. Data for the sgs1 mgt1 strain (AID 161);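 also: 0% = growth of cultures given vehicle only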; settings: S. cerevisiae sgs1 mgt1 strain, stronger effect = higher value
In short: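 Compounds are added to genetically altered yeast, and growth is compared with cultures given vehicle alone to give percent inhibition.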

[4] = NCI Yeast Anticancer Drug Screen. Data for the cln2 rad14 strain (AID 165);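 also: 0% = growth equal to vehicle treated cultures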; settings: S. cerevisiae cln2 rad14 strain, stronger effect = higher value
In short: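 Yeast carrying cln2 and rad14 alterations (cell cycle control and DNA damage repair) were exposed to compounds. Growth inhibition was measured against vehicle-treated controls.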

[5] = NCI Yeast Anticancer Drug Screen. Data for the bub3 strain (AID 167); settings: S. cerevisiae bub3 mutant strain, stronger effect = higher value
In short: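 Readout: yeast growth inhibition, expressed relative to vehicle-only wells. The test organism is a mutant strain from a panel with lesions in DNA repair or checkpoint genes.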

[6] = NCI Yeast Anticancer Drug Screen. Data for the mlh1 rad18 strain (AID 175); settings: S. cerevisiae mlh1 rad18 strain growth inhibition, stronger effect = higher value
In short: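 Growth inhibition of the yeast strain was measured after compound exposure and expressed relative to vehicle-treated controls. The strain carries defined defects in DNA damage repair.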

[7] = at 5.0 µM (retest, dose inferred, filed as 0.5)
[8] = at 50.0 µM (retest, dose inferred, filed as 5.0)

Row | Compound | growth inhibition [1, 7] [%] | growth inhibition [1, 8] | growth inhibition ([1]; at 50.0 µM) | growth inhibition [2, 7] [%] | growth inhibition [2, 8] | growth inhibition ([2]; at 50.0 µM) | growth inhibition [3, 7] [%] | growth inhibition [3, 8] | growth inhibition ([3]; at 50.0 µM) | growth inhibition [4, 7] [%] | growth inhibition [4, 8] | growth inhibition ([4]; at 50.0 µM) | growth inhibition [5, 7] [%] | growth inhibition [5, 8] | growth inhibition ([5]; at 50.0 µM) | growth inhibition [6, 7] [%] | growth inhibition [6, 8] | growth inhibition ([6]; at 50.0 µM)
1 | CC(C)SCC1CO1 (configuration not stated) | -1 | 1% | -19.6% | -1 | -4% | 3.9% | -1 | 1% | 18.1% | 2 | -11% | 47.5% | 0 | -9% | -6.55% | -1 | -5% | -3.5%
2 | c1ccc(CSc2nnc3c4ccccc4c4ccccc4c3n2)cc1 | -4 | 5% | -22.6% | 8 | -22% | -19.7% | 5 | 5% | -5.3% | -21 | -12% | 29.4% | 8 | 13% | -9.25% | 1 | 3% | 42%
3 | CN(C)c1ccc(N=Nc2cccc3ccccc23)cc1 | 8 | 75% (active) | 34% | 3 | 89% (active) | 0.15% | 10 | 85% (active) | 4.3% | 1 | 51% | 50.2% | -5 | 88% (active) | -5.65% | -6 | 42% | 12.5%
4 | CCOC(=O)c1c(Cl)c(CC)c(N=[N+]=[N-])n2c1nc1ccccc12 | 8 | 73% (active) | 58.9% | 8 | 79% (active) | 56.9% | 10 | 73% (active) | 60.1% | 0 | 63% | 69.6% | 1 | 74% (active) | 55% | 9 | 80% (active) | 64.6%
5 | N#Cc1ccc([N+](=O)[O-])o1 | 11 | 97% (active) | 96.2% (active) | 1 | 98% (active) | 99% (active) | 9 | 93% (active) | 96.2% (active) | 8 | 59% | 62.8% | 7 | 92% (active) | 97.7% (active) | 15 | 99% (active) | 97.9% (active)
6 | CCCCN(CCCC)Cc1ccc(NC(C(=O)c2ccccc2)c2ccccc2)cc1 (configuration not stated) | -5 | 46% | 85.8% (active) | 25 | 49% | 82.2% (active) | 5 | 86% (active) | 93.8% (active) | -1 | 34% | 97.2% (active) | 0 | 52% | 90.5% (active) | 22 | 72% (active) | 98.7% (active)
7 | NNc1cc([N+](=O)[O-])ccc1Cl | 5 | 93% (active) | 88.5% (active) | 6 | 68% | 91.2% (active) | -8 | 84% (active) | 90.8% (active) | 4 | 38% | 68% | 24 | 94% (active) | 95.1% (active) | -20 | 95% (active) | 98.5% (active)
8 | CCN(CC)CCCNc1ncc(C)c2c1c1ccc3c(O)cccc3c1n2C | 22 | 62% | 29.3% | 8 | 7% | -0.35% | 21 | 40% | -31.9% | 8 | 8% | -17.4% | 19 | 35% | -9.95% | 17 | 34% | -3.05%
9 | Cc1nc2sc3c(c2c2nnnn12)CCCC3 | 2 | 28% | 6.6% | 8 | 29% | 16.9% | 24 | 74% (active) | 53% | 4 | 23% | -6.5% | 3 | 11% | 27.6% | 7 | 31% | 9.45%
10 | O=C(C(=O)c1ccncc1)c1ccccc1 | -148 | -127% | 7.6% | -52 | -55% | 23.1% | -58 | -63% | -5.6% | -59 | -59% | 34% | -64 | -83% | -12.2% | -117 | -114% | -14.6%
11 | N#C/C(=C\c1c(Cl)cccc1Cl)c1ccccc1 | 11 | 37% | 64.3% | -9 | 13% | 29.3% | 12 | 33% | 42.5% | 8 | 35% | 23% | 21 | 62% | 45.8% | -18 | 55% | 70.7% (active)
12 | COc1ccc2nc3cc([N+](=O)[O-])ccc3c(NNc3ccc([N+](=O)[O-])cc3)c2c1 | 2 | 2% | 58% | 2 | -4% | 36.9% | 3 | -4% | 65% | -5 | -15% | 30.9% | 2 | -5% | 55.2% | 5 | 0% | 66.2%
13 | Nc1ccc(Cc2ccc(N)cc2[N+](=O)[O-])c([N+](=O)[O-])c1 | 1 | 0% | 14.6% | 5 | 7% | 25.9% | 6 | 74% (active) | 66.8% | 5 | 31% | 39% | -4 | -3% | 35.4% | -6 | -2% | -18.9%
14 | Nc1ccc(SSc2ccc(N)cc2)cc1 | -2 | 97% (active) | 93% (active) | -3 | 98% (active) | 61.5% | 2 | 97% (active) | 57.6% | -7 | 72% (active) | 94.1% (active) | 0 | 98% (active) | 95.3% (active) | -1 | 98% (active) | 96.4% (active)
15 | O=S(=O)(c1ccc(OCC(O)COc2ccc(S(=O)(=O)c3ccc(OCC4CO4)cc3)cc2)cc1)c1ccc(OCC2CO2)cc1 (configuration not stated) | -5 | -9% | 21.6% | 4 | 11% | 37.2% | 0 | 19% | 63.1% | 3 | 25% | 2.95% | -4 | -2% | -20.5% | 8 | 29% | 78.1% (active)
16 | CCOC(=O)CNC(=O)Sc1ccc(C(C)(C)C)cc1C | 17 | 32% | 0.05% | 22 | 74% (active) | 19.8% | 17 | 60% | 82% (active) | 19 | 84% (active) | 75.7% (active) | 14 | 92% (active) | 69.7% | 29 | 50% | 26.7%
17 | C#CC(C)(C)Nc1c2ccccc2nc2ccccc12 | 7 | 98% (active) | 98.2% (active) | 2 | 97% (active) | 94.6% (active) | -1 | 98% (active) | 98.8% (active) | 0 | 94% (active) | 93.7% (active) | -2 | 98% (active) | 97.5% (active) | 11 | 98% (active) | 98.7% (active)
18 | Cc1ccc(NC(=O)c2cc3ccccc3c(N=Nc3cc(S(=O)(=O)O)ccc3O)c2O)c(C)c1 | 33 | 85% (active) | 71.8% (active) | 33 | 84% (active) | 52.3% | 56 | 92% (active) | 78.7% (active) | 29 | 43% | 59.9% | 50 | 92% (active) | 82.8% (active) | 57 | 87% (active) | 80.8% (active)
19 | COc1ccc([N+](=O)[O-])cc1[I+]c1cc([N+](=O)[O-])ccc1OC | 19 | 95% (active) | 93.2% (active) | 58 | 89% (active) | 76.3% (active) | 49 | 95% (active) | 92.2% (active) | 16 | 86% (active) | 94.2% (active) | 9 | 85% (active) | 90.8% (active) | 57 | 98% (active) | 95.7% (active)

From PubChem BioAssay (NCI)
